{
  "source": "PubChem BioAssay (Tox21)",
  "note": "Records with an inconclusive call do not appear. Unmarked numbers belong to inactive results. The source made the active and inactive calls. Calls follow the shape of the dose curve; as a rule, active = well fitted cell-killing curve with a large enough effect in the repeat runs (not every such curve was filed as active); inconclusive = weak or mixed curves, or effect the other way; inactive = no such curve, though single readings can be large or run the other way. % is scaled to controls: 0 for no effect and ±100 for the full control effect; potency is read from the fitted curve at half-maximal effect.",
  "data": [
    {"experiment": "qHTS assay to identify small molecule antagonists of the estrogen related receptor signaling pathway with the pleiotropic PPARgamma coactivator (PGC) from Tox21 10K library - cell viability counter screen (AID 1224840); also: nearly all actives have a fitted effect of over 40% in size", "conditions": "PGC/ERR reporter cells viability, CellTiter-Fluor, 17.5 h; series mostly up to 92.4 µM; viability change, negative = cytotoxic: at the top concentration", "from_the_text": "National Center for Advancing Translational Sciences [NCATS]\nNIH Chemical Genomics Center [NCGC]\nU.S. Environmental Protection Agency [EPA]\nNational Institutes of Environmental Health Sciences [NIEHS]\nNational Toxicology Program [NTP]\nU.S. Food and Drug Administration [FDA]\nEstrogen related receptors (ERRs), the first orphan nuclear receptors discovered, play an important role in the control of cellular energy metabolism. ERRs are required for high-energy production in response to the environmental challenges. The pleiotropic PPARgamma coactivator (PGC) is a major partner of ERR and a key regulator in energy homeostasis. Together they have been implicated in the etiology of metabolic disorders such as Type 2 diabetes and metabolic syndrome. ERR-alpha was also identified as an adverse marker for breast cancer progression; ERR-alpha-positive tumors have a poor prognosis. To screen and to identify environmental compounds that perturb the ERR and PGC/ERR signaling pathways could provide valuable information for potential therapeutic or preventive measures in the treatment of metabolic disease. To differentiate true PGC/ERR antagonists or agonist from cytotoxic substances, the assay is multiplexed with cell viability assay.\nTox21 Assay Protocol Summary:\nThe PGC/ERR cells were dispensed at 2,000 cells/5 ul/well in 1536-well white plates using a Multidrop dispenser. After the assay plates were incubated at a 37 C/5% CO2 incubator for 6 hours, 23 nL of compounds dissolved in DMSO, positive and negative controls or DMSO only was transferred to the assay plate by a pin tool. The plates were incubated at 37 C for 17.5 hours. 1 ul/well of CellTiter-Fluor reagent was added into the assay plates using a Flying Reagent Dispenser. After 30-minute incubation at 37 C/5% CO2, the fluorescence intensity in the plates was measured using a ViewLux plate reader.", "values": [
      {"smiles": "Clc1ccc(C(c2ccc(Cl)cc2)C(Cl)(Cl)Cl)cc1", "Potency": "inactive"},
      {"smiles": "CNC(C)Cc1ccc2c(c1)OCO2", "note": "(stereo not given)", "viability change, negative = cytotoxic": "16.9%"},
      {"smiles": "CCCCCCCCCC[N+](C)(C)CCCCCCCCCC", "Potency": "27.3 µM (active)"},
      {"smiles": "CC(O)C#N", "note": "(stereo not given)", "viability change, negative = cytotoxic": "2.56%"},
      {"smiles": "ClC1=C(Cl)[C@]2(Cl)[C@@H]3[C@@H](Cl)[C@@H](Cl)C[C@@H]3[C@@]1(Cl)C2(Cl)Cl", "viability change, negative = cytotoxic": "-1.59%"},
      {"smiles": "COP(N)(=S)OC", "viability change, negative = cytotoxic": "0.224%"},
      {"smiles": "ClC1=C(Cl)C2(Cl)C3C(Cl)C=CC3C1(Cl)C2(Cl)Cl", "note": "(stereo not given)", "viability change, negative = cytotoxic": "-27.9%"},
      {"smiles": "O=[N+]([O-])c1ccc(Oc2ccc(C(F)(F)F)cc2[N+](=O)[O-])cc1", "viability change, negative = cytotoxic": "-2.37%"},
      {"smiles": "CCOC(=O)CC(=O)CCl", "viability change, negative = cytotoxic": "-10.2%"},
      {"smiles": "CCCCCCCCCCCCCCCC[n+]1ccccc1", "Potency": "53.7 µM (active) [middle of 4 runs]"},
      {"smiles": "O=[N+]([O-])c1cc(C(F)(F)F)c(Cl)c([N+](=O)[O-])c1Cl", "Potency": "48.6 µM (active)"},
      {"smiles": "CC(=O)Nc1ccc2c(c1)Cc1ccccc1-2", "viability change, negative = cytotoxic": "-2.58%"},
      {"smiles": "CC(=[OH+])/C=C(/C)[O-].CC(=[OH+])/C=C(\\C)[O-].CC(=[OH+])/C=C(\\C)[O-].[Fe]", "viability change, negative = cytotoxic": "-5.87%"},
      {"smiles": "C[CH2][Hg][N]1C(=O)C2C(C1=O)C1(Cl)C(Cl)=C(Cl)C2(Cl)C1(Cl)Cl", "note": "(stereo not given)", "Potency": "13 µM (active)"},
      {"smiles": "N#Cc1ccccc1N", "viability change, negative = cytotoxic": "5.67%"},
      {"smiles": "ClC(Cl)=C(Cl)Cl", "viability change, negative = cytotoxic": "-12.9%"},
      {"smiles": "ClC1=C(Cl)[C@]2(Cl)[C@H]3[C@H]([C@H]4C=C[C@H]3C4)[C@@]1(Cl)C2(Cl)Cl", "viability change, negative = cytotoxic": "-17.6%"},
      {"smiles": "ClCc1ccc(Cl)cc1Cl", "viability change, negative = cytotoxic": "8.36%"},
      {"smiles": "Cc1ccc(C(=O)Cl)cc1", "viability change, negative = cytotoxic": "1.38%"},
      {"smiles": "BrCBr", "viability change, negative = cytotoxic": "0.714%"},
      {"smiles": "CCOP(=S)(OCC)SCCS(=O)(=O)CC", "viability change, negative = cytotoxic": "-1.68%"},
      {"smiles": "CC(C)C(=O)Cl", "viability change, negative = cytotoxic": "-7.87%"},
      {"smiles": "CCOC(=O)c1ccccc1S(=O)(=O)NC(=O)Nc1nc(Cl)cc(OC)n1", "viability change, negative = cytotoxic": "-1.97%"},
      {"smiles": "NC(=O)c1ccc(N)nc1", "viability change, negative = cytotoxic": "-14%"},
      {"smiles": "CC(Cc1ccc(C(C)(C)C)cc1)CN1C[C@@H](C)O[C@@H](C)C1", "note": "(stereo not given in full)", "viability change, negative = cytotoxic": "-5.48%"},
      {"smiles": "BrCC(Br)c1ccccc1", "note": "(stereo not given)", "viability change, negative = cytotoxic": "-0.295%"},
      {"smiles": "N#Cc1ccc(O)cc1", "viability change, negative = cytotoxic": "2.1%"},
      {"smiles": "COC12CC[C@@]3(C[C@@H]1C(C)(O)C(C)(C)C)[C@H]1Cc4ccc(O)c5c4[C@@]3(CCN1CC1CC1)[C@H]2O5", "note": "(stereo not given in full)", "Potency": "43 µM (active)"},
      {"smiles": "COP(=S)(OC)Oc1cc(Cl)c(Br)cc1Cl", "viability change, negative = cytotoxic": "-13%"},
      {"smiles": "CCCCOCN(C(=O)CCl)c1c(CC)cccc1CC", "viability change, negative = cytotoxic": "-26.7%"},
      {"smiles": "CCOc1cc(C(C)(C)C)ccc1C1COC(c2c(F)cccc2F)=N1", "note": "(stereo not given)", "viability change, negative = cytotoxic": "-24.6% [at 42.5 µM]"},
      {"smiles": "CN(CCCC(=O)c1cccnc1)N=O", "viability change, negative = cytotoxic": "-0.125%"},
      {"smiles": "CCC(C)c1cc([N+](=O)[O-])cc([N+](=O)[O-])c1OC(=O)C=C(C)C", "note": "(stereo not given)", "Potency": "30.6 µM (active)"},
      {"smiles": "Cl/C=C\\CCl", "viability change, negative = cytotoxic": "9.86%"},
      {"smiles": "COc1ccc(OC)c(C=O)c1", "viability change, negative = cytotoxic": "-5.79%"},
      {"smiles": "Nc1ccc([N+](=O)[O-])cc1Cl", "viability change, negative = cytotoxic": "-11.5%"},
      {"smiles": "CCCN(CCC)CCc1c[nH]c2ccccc12", "viability change, negative = cytotoxic": "-15.3%"},
      {"smiles": "Clc1ccc(Oc2ccccc2)cc1", "viability change, negative = cytotoxic": "11.7%"},
      {"smiles": "OC(Cc1ccccc1Cl)(Cn1cncn1)C1(Cl)CC1", "note": "(stereo not given)", "viability change, negative = cytotoxic": "-10.2%"},
      {"smiles": "ClCc1ccccc1CCl", "viability change, negative = cytotoxic": "2.57%"}
    ]}
  ]
}
